± gives the uncertainty stated by the source.

This test relates to HEK293T-Rex ERSE-FLuc. Description: ERSE-FLuc reporter activation, triplicate confirmation, relative to 500 nM thapsigargin (% of thapsigargin); higher = stronger ATF6/ERSE reporter activation. As to conditions: 6.8 µM; 18 h; screen: confirmation. The procedure: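 HEK293T-Rex cells stably expressing the ERSE-firefly luciferase (BiP promoter, ATF6-preferring) or XBP1-splicing Renilla luciferase (IRE1/XBP1s) reporter, 1536-well plates, compound at 6.8 µM for 18 hr at 37 °C; luminescence read […] and expressed as % activation = 100*(compound - median DMSO)/(median 500 nM thapsigargin - median DMSO). Primary screen was single-pass; confirmation screen in triplicate (mean ± SD).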
As for `Cc1ccc(O)c(NC(=O)CN(C)S(=O)(=O)c2ccc(Cl)cc2)c1`, the ERSE-FLuc reporter activation is 29.8 ± 0.59.
`Oc1ccccc1/C=N\Nc1nc2ccccc2o1` gave an ERSE-FLuc reporter activation of 26.6 ± 4.4.
The figure for `Cc1ccc(O)c(-c2cc(-c3cccs3)[nH]n2)c1` is 44.2 ± 7.9; for `CCOc1ccc2nc(NC(=O)c3ccn(C)n3)sc2c1` it is 30 ± 23.
In the case of `COc1ccc(/C(C)=N/OC/C(O)=C(\C#N)c2nc3ccccc3[nH]2)cc1OC` it was 31.3 ± 11; in that of `COC(=O)c1ccc(C(=O)Nc2ccccc2N)cc1`, 32.9 ± 4.2.
As to `COc1cccc(/C=N/NC(=O)c2ccc(NC(=O)c3ccc(C)cc3)cc2)c1O`, the ERSE-FLuc reporter activation came to 36.4 ± 11.
`CCOc1cc(/C=C2/NC(=O)N(Cc3ccc(F)cc3)C2=O)ccc1O` showed an ERSE-FLuc reporter activation of 32.8 ± 5.4.
On to `O=C(N/N=C\C(Br)=C\c1ccccc1)c1n[nH]c2c1CCCC2`, for which the ERSE-FLuc reporter activation worked out at 35 ± 4.1.
`C=CCNC(=O)c1sc2nc3cc(C)c(C)cc3cc2c1N` displayed an ERSE-FLuc reporter activation of 30.2 ± 5.3.
Consider `O=C(COC(=O)c1ccc(O)c(O)c1)Nc1nc(-c2ccccc2)cs1`, for which the ERSE-FLuc reporter activation was 39.3 ± 5.9.
In turn, `CCOc1ccc(NC(=O)c2ccc3c(c2)OCO3)c([N+](=O)[O-])c1` displayed an ERSE-FLuc reporter activation of 30.1 ± 1.8.
Turning to `Nc1ccc(-c2nc3cc(N)c(Cl)cc3[nH]2)cc1`, the ERSE-FLuc reporter activation was 32.5 ± 3.7.
Consider `CCc1ccc(NC(=O)/C=C/c2ccco2)cc1`, for which the ERSE-FLuc reporter activation worked out at 29.1 ± 4.
Compound `OCCNc1nc(Nc2ccc(Cl)c(Cl)c2)nc2ccccc12` came in with an ERSE-FLuc reporter activation of 87.6 ± 9.4.
`Cc1ccc2nc(NC(=O)c3cccc4ccccc34)sc2c1` came in with an ERSE-FLuc reporter activation of 43.1 ± 7.8.
In the case of `O=C(N/N=C/c1ccc(Cl)cc1Cl)c1ccc(O)c(O)c1` it was 25.8 ± 6.1; in that of `COc1ccc(NC(=O)/C(Cl)=C\c2ccccc2)cc1`, 28.6 ± 2.2; in that of `O=C(Nc1ccccc1O)c1cc2ccccc2o1`, 33 ± 7.3.
`O=C(Nc1ccc(O)cc1)c1c(O)c2c([nH]c1=O)CCCC2` registered an ERSE-FLuc reporter activation of 29.7 ± 1.1.
In the case of `O=C1NC(=Nc2ccc(F)cc2)S/C1=C\c1ccc(O)c(O)c1` it was 32.4 ± 2.3; in that of `COc1ccccc1-c1cnnc(N/N=C/c2c[nH]c3ccccc23)n1`, 37.9 ± 9.7; in that of `Cc1ccc(O)c(NC(=O)c2cc(-c3ccc(F)cc3)on2)c1`, 31.9 ± 8.4.
Turning to `CC(C)CC(c1nnnn1C1CCCC1)N1CCN(C(=O)c2ccco2)CC1` (configuration not stated), the ERSE-FLuc reporter activation came to 29.5 ± 1.
In the case of `N#C/C(=C\c1ccc(O)c(O)c1)c1nc2ccccc2[nH]1`, the ERSE-FLuc reporter activation turned out to be 34.3 ± 1.3.
In the case of `O=C(NCCc1ccc(O)cc1)c1ccc2nc(-c3csc4ccccc34)sc2c1`, the ERSE-FLuc reporter activation came to 103 ± 23.
In the case of `CC(=O)N1CCc2c([nH]c3ccccc23)C12CCN(CCCOc1ccccc1)CC2` it was 44.2 ± 8.7; in that of `COc1cn(-c2ccc(F)cc2)nc1C(=O)Nc1ccccc1SC`, 62.7 ± 4.5; in that of `COc1ccc(-c2csc(-c3ccc(O)cc3)n2)cc1`, 29.4 ± 5.
The compound `O=C1N/C(=C/c2ccc(O)cc2)C(=O)N1c1ccccc1` returned an ERSE-FLuc reporter activation of 66.4 ± 15.
`O=c1[nH]c(/C=C2\C=Nc3ccccc32)c(O)n1-c1cccc(Cl)c1` displayed an ERSE-FLuc reporter activation of 58.7 ± 9.3.
In the case of `Cc1ccc(O)c(NC(=O)c2cc(-c3ccco3)on2)c1` it was 74.4 ± 8.9.
The compound `O=C(/C=C/c1ccco1)Nc1ccccn1` displayed an ERSE-FLuc reporter activation of 27.7 ± 4.8.
`Oc1ccc(/C=N/Nc2cccc3cccnc23)c(O)c1`: the ERSE-FLuc reporter activation is 40.8 ± 12.
For `COc1ccc(-c2nn(-c3ccccc3)cc2/C=C/C(=O)O)cc1[N+](=O)[O-]`, the ERSE-FLuc reporter activation is 31.7 ± 4.4.
Consider `O=C(NC1CCCC1)c1cc(-c2cccs2)on1`, for which the ERSE-FLuc reporter activation stood at 25.7 ± 2.1.
For the compound `Cc1nc(-c2ccc(C(=O)Nc3ccc(O)cc3)cc2)cs1`, the ERSE-FLuc reporter activation worked out at 31.8 ± 7.4.

For the origin of these results see the supplement of paper PMC4954754.
